Measured values taken from PubChem BioAssay AID504834 (National Center for Advancing Translational Sciences (NCATS), 2011).
Hit rate of the full screen: of about 320,000 compounds, about 22,000 (6.9%) were called active. Not shown: some 27% with an inconclusive outcome. Many of the other results were omitted from the sample, so actives are more common in it than they were. A number with no mark means an inactive call. Calls follow the shape of the dose curve; as a rule, active = well fitted inhibition curve with a large enough effect; inconclusive = small, poorly fitted or top-dose-only effect, or another doubt; inactive = no such curve, though single readings can be large or run the other way.

Assay: Primary qHTS for delayed death inhibitors of the malarial parasite plastid, 96 hour incubation
Conditions: P. falciparum luciferase reporter growth; series mostly up to 28.7 µM; activity change, negative = inhibition: at the top concentration
Procedure, shortened: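 Compounds incubated with erythrocytes infected by luciferase-expressing P. falciparum (2% hematocrit, 0.05% parasitemia final) for 96 hours, 37 C in 5% CO2. Growth inhibition scored as decreased luciferase luminescence.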
% is scaled to controls: 0 for no effect and ±100 for the full control effect; potency is read from the fitted curve at half-maximal effect.

Structure (SMILES) | activity change, negative = inhibition [%] | Potency
CC1=NN(C(N)=S)C(=O)C1N=Nc1cc(Cl)ccc1Cl (stereo unspecified) | 16.9 | –
CCN1C(=O)[C@@H]2[C@@H](c3ccc(-c4cccc(Cl)c4)cc3)N3CCC[C@@]3(C(=O)OC)[C@@H]2C1=O | – | 8.28 µM (active)
O=S(=O)(Oc1ccccc1C(=S)N1CCOCC1)c1ccc(Cl)cc1 | -6.25 | –
CCn1c(SCC(=O)Nc2ccc3c(c2)OCCO3)nnc1-c1ccncc1 | 9.38 | –
CN1CCN(C(=O)c2ccccc2NC(=O)COc2ccccc2Cl)CC1 | -4.76 | –
O=C(CNS(=O)(=O)c1ccccc1)N1CCN(C(=O)c2ccco2)CC1 | 33.3 | –
O=C1CC(N2CCN(C(c3ccccc3)c3ccccc3)CC2)C(=O)N1 (stereo unspecified) | -9.56 | –
CN(Cc1ccccc1)S(=O)(=O)c1nnc(NC(=O)c2ccccc2F)s1 | 94.1 | –
CC1CCC(NC(=O)CNC(=O)c2ccc3ccccc3c2)CC1 (stereo unspecified) | 41.9 | –
O=[N+]([O-])c1ccccc1N/N=C1\CCc2ccccc21 | 219 | –
Cc1ccccc1OCC(=O)NNC(=O)c1ccc(-n2cncn2)c([N+](=O)[O-])c1 | 23.3 | –
CC(NC(=O)C(=O)Nc1nccs1)c1ccccc1 (stereo unspecified) | 17.2 | –
CC(C)(C)c1ccc(OC2=CS(=O)(=O)c3ccccc32)cc1 | – | 9.28 µM (active)
O=C(CSC1=Nc2ccccc2C2=NC(c3ccccc3)C(=O)N12)NCC1CCCO1 (stereo unspecified) | – | 7.38 µM (active)
CN1CCN(Cc2ccccc2C(F)(F)F)CC1 | -13.6 | –
COc1ccc(C)cc1-n1nnnc1SCC(=O)c1cc(C)n(Cc2ccco2)c1C | – | 10.4 µM (active)
CCN(CC(=O)NCc1ccc(Cl)cc1)C(=O)CSc1ccccc1 | -0.0811 | –
Cc1ccc(S(=O)(=O)N2CCC(C(=O)OCC(=O)N(C)c3ccccc3)CC2)cc1C | -10.6 | –
COC(c1ccccc1)(c1ccccc1)C(Oc1nc(C)cc(C)n1)C(=O)O (stereo unspecified) | -23.8 | –
Cc1ccc(C(=O)NNC(=O)c2ccc3c(c2)OCCO3)cc1 | 419 | –
COc1ccc(CNS(=O)(=O)c2cc(-c3cc(C)no3)ccc2C(C)C)cc1 | 21.3 | –
O=C(Nc1ccc(Cl)cc1)Nc1nnc(/C=C/c2ccccc2)s1 | – | 13.1 µM (active)
COCCN1CCN(C(=O)c2cc(COc3ccc(F)cc3Cl)on2)CC1 | 19.3 | –
COc1ccc(OC)c(NC(=O)c2ccc3c(c2)CCN3S(C)(=O)=O)c1 | 4.71 | –
CCN(C(=O)Cc1c(C(=O)O)n(CC)c2ccccc12)c1ccccc1C | 41.7 | –
O=C(N/N=C/c1ccccc1O)C1CCCC1 | -102 | –

Structure (SMILES) | activity change, negative = inhibition [%] | Potency
CC(C)S(=O)(=O)c1csc(NC(=O)Nc2ccc(Cl)cc2)c1Cl | – | 1.17 µM (active)
COCCCNc1nc2ccccc2nc1NS(=O)(=O)c1ccc(F)cc1 | -2.54 | –
c1ccc(-c2cc(-c3nnc4sc(-c5ccccn5)nn34)[nH]n2)cc1 | -6.88 | –
CC(C(=O)NC1CCS(=O)(=O)C1)N1C(=O)/C(=C/c2ccc(Cl)cc2)SC1=S (stereo unspecified) | -0.569 | –
COc1ccc2c(C)cc3nnnn3c2c1 | 4.17 | –
COc1ccc(N2CCN(C(=O)CCNC(=O)c3ccc(Br)cc3)CC2)cc1 | -2.69 | –
CCOC(=O)C1=C(CSc2nccn2C)NC(=O)NC1c1ccc(OC)cc1 (stereo unspecified) | – | 13.1 µM (active)
COc1ccc(CCNC(=O)COC(=O)C2CC2C)cc1 (stereo unspecified) | -20.6 | –
COc1ccc(OC)c(C(O)c2nc3ccccc3n2C)c1 (stereo unspecified) | -5.13 | –
O=C(NCc1ccco1)/C(=C/c1cccc([N+](=O)[O-])c1)NC(=O)c1ccco1 | 3.76 | –
CN(C)c1cccc(C(=O)N2CCC(n3nccc3NC(=O)C3CCOC3)CC2)c1 (stereo unspecified) | 16.6 | –
CCOC(=O)c1sc(NC(=O)C2CSC3(C)CCC(=O)N23)nc1C (stereo unspecified) | -33.8 | –
Cn1c(=O)c2c(nc(N3CCCCCC3)n2CC(=O)c2ccc(Br)cc2)n(C)c1=O | 23.4 | –
C=Cn1cc[n+](CC(=O)c2ccc(OC)c(OC)c2)c1 | -6.61 | –
O=C(COc1cccc(Cl)c1)NCc1ccccc1 | -11.8 | –
Cc1ccc(CNC(=O)CCS(=O)(=O)c2ccc3c(c2)CC(C)N3C(=O)C2CC2)o1 (stereo unspecified) | – | 11.7 µM (active)
CCOC(=O)c1sc(N)c(C#N)c1COC(=O)C1=COCCO1 | 0 | –
Cc1ccc(S(=O)(=O)N2CC(O)C[C@H]2C(=O)OCC(=O)Nc2ccc(N3CCOCC3)cc2)cc1C (stereo partly specified) | -24.5 | –
O=C(O)c1[nH]c2ccccc2c1C(c1cccc(O)c1)c1c(C(=O)O)[nH]c2ccccc12 | 31.7 | –
CCN(CC(=O)Nc1c(F)cccc1F)C(=O)c1ccc(S(=O)(=O)N2CCCCC2)cc1 | -2.32 | –
CC(=O)c1ccc(S(=O)(=O)N2CCN(C(=O)/C=C/c3ccc4ccccc4n3)CC2)cc1 | – | 5.22 µM (active)
CCOC(=O)C1=C(N)N(c2ccc(C)cc2)C2=C(C(=O)CCC2)C1c1cccs1 (stereo unspecified) | – | 3.7 µM (active)
Cc1ccccc1C(=O)Nc1ccccc1NC(=O)c1ccccc1C | 433 | –
CCCCn1c(N)c(N(CCC(C)C)C(=O)COC(=O)c2cccnc2OCC)c(=O)[nH]c1=O | 52.6 | –
Cc1noc(C)c1CSCC(=O)Nc1ccc(Br)cc1Cl | 0.407 | –
